Test [1] addresses Tyrosine-protein kinase Yes (Homo sapiens) (UniProt P07947). The experiment in a line: qHTS for small molecule inhibitors of Yes1 kinase: Primary Screen (AID 686947). Further: nearly all actives have a fitted effect of over 60% in size. Further: potency means the concentration at half of the fitted maximal effect. The essentials: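 In this qHTS format, inhibition is expressed relative to DMSO controls with enzyme (maximum) and without enzyme (minimum). The 60 min room-temperature reaction uses 0.1 mM ATP, with ADP detected by luminescence.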
On the technique in general: qHTS replaces the single test concentration by a dilution series.

The nature of test [2]: qHTS for small molecule inhibitors of Yes1 kinase: Counter Assay (AID 686950).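 Further: no kinase present so only ADP-Glo detection of a fixed ADP amount is tested; luminescence from ADP-Glo reporting ADP in a fixed ATP and ADP mixture; series mostly up to about 77 µM.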 The procedure, abridged:
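No kinase present; 0.08 mM ATP + 0.02 mM ADP in 50 mM Tris pH 7.5, 10 mM MgCl2, 150 mM NaCl, 1 mM DTT; 20 min compound preincubation, 60 min RT, ADP-Glo luminescence, normalized to ATP/ADP (max) and ATP-only (min).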

Drawing on PubChem BioAssay (NCATS), this text covers Potency and outcome for 14 molecules.

Results filed as inconclusive are left out. A call without a number means that no potency is given here. Activity calls are given as the source filed them. The call rests on the fitted dose curve; in most records, active means well fitted curve in the direction sought with a large enough effect; inconclusive means small, poorly fitted or top-dose-only effect, or another doubt; inactive means no such curve, though single readings can be large; an effect the other way counts as inactive or inconclusive.

Tyrosine-protein kinase Yes (Homo sapiens), sequence (P07947 whole entry, looked up): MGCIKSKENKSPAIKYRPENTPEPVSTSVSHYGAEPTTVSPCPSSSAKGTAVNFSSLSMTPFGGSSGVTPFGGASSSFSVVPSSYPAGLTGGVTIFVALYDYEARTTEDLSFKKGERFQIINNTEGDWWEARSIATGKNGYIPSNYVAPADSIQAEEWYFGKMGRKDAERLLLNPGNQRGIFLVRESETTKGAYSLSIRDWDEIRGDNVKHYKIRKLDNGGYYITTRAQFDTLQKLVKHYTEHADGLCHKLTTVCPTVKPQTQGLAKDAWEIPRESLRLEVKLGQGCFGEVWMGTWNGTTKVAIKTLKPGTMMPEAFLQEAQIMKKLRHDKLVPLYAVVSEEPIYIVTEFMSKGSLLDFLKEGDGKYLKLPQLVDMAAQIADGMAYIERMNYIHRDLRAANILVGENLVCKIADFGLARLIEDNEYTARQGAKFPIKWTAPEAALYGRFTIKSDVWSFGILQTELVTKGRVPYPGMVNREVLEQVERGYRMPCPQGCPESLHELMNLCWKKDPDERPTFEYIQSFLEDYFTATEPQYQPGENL

Regarding `COc1ccc(-c2ccncc2)cc1C(N)=O`, the Potency entry in test [1] is “inactive”. Moreover, the result in test [2] was inactive.

`COc1cc(C=NNc2ncnc3[nH]ncc23)ccc1O`: the Potency in test [1] was 0.232 µM (active). Also, in test [2], the molecule was called inactive.

As to `COc1ccc2ncnc(Nc3ccc(OCc4ccccc4)cc3)c2c1`, in test [1], the Potency was 0.733 µM (active). Also, in test [2], the molecule was called inactive.

As for `CC1=C(C(=O)Nc2ccc3[nH]ncc3c2)C(c2ccc(Cl)c(Cl)c2)CC(=O)N1` (stereo not drawn), in test [1], the Potency is 2.92 µM (active). Also, the outcome in test [2] was inactive.

As for `O=C1N=c2ccc(N=Cc3c(O)[nH]c4ccccc34)cc2=N1`, the Potency in test [1] was 2.92 µM (active). Also, the result in test [2] was inactive.

With `c1ccc(-c2[nH]ncc2-c2ccnc(-c3ccc(OCCN4CCOCC4)cc3)c2)nc1`, the Potency in test [1] is 7.33 µM (active). Moreover, in test [2], the molecule was classed as inactive.

On to `CNC(=O)c1cncc(C=Cc2c(Cl)cccc2Cl)c1`, for which the Potency in test [1] is 0.823 µM (active). The outcome in test [2] was inactive.

For `O=C(Nc1n[nH]c2nc(-c3ccco3)ccc12)C1CC1`, in test [1], the Potency is 2.32 µM (active). For the same molecule, the result in test [2] was inactive.

Consider `NS(=O)(=O)c1ccc(N=Nc2c(O)[nH]c3cccc(CCc4ccncc4)c23)cc1`, for which, in test [1], the Potency result is “inactive”. For the same molecule, the molecule was called inactive in test [2].

Turning to `COc1cccc(COc2cc(-n3cnc4ccccc43)sc2C(N)=O)c1`, the Potency result in test [1] is “inactive”. In addition, in test [2], the molecule was classed as inactive.

Consider `O=C(OC1CNC(C#Cc2cc3ncnc(Nc4ccc(OCc5cccc(F)c5)c(Cl)c4)c3s2)C1)N1CCOCC1` (stereo not drawn), for which, in test [1], the Potency is 6.54 µM (active). Further, the molecule was called inactive in test [2].

With `CCc1ccc(Oc2nccc(-c3c(-c4ccc(F)cc4)ncn3C3CCNCC3)n2)cc1`, the Potency entry in test [1] was “inactive”. Moreover, the outcome in test [2] was inactive.

With `COc1cc2c(cc1Nc1nc(Nc3ccsc3C(N)=O)c3cc[nH]c3n1)N(C(=O)CN(C)C)CCC2`, the Potency result in test [1] was “inactive”. Besides, the molecule was classed as inactive in test [2].

For `NC(=O)c1cccc(Nc2nccc(Nc3cccc(F)c3)n2)c1`, in test [1], the Potency was 1.16 µM (active). The result in test [2] was inactive.
